Reference: PubChem BioAssay (NCATS)
“And” between values parts separate entries of the source, which are not always exact repeats. Equal entries are not always repeated. Inconclusive results are not listed. The source made the active and inactive calls. The call rests on the fitted dose curve; in most records, active means well fitted curve in the direction sought with a large enough effect; inconclusive means small, poorly fitted or top-dose-only effect, or another doubt; inactive means no such curve, though single readings can be large; an effect the other way counts as inactive or inconclusive.

Legend:
[1] = qHTS of pediatric cancer cell lines to identify multiple opportunities for drug repurposing: Primary screen for BT-37 cells (AID 1347094); further: potency means the concentration at half of the fitted maximal effect
Procedure, shortened: (§1)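 Primary screen of approved and investigational compounds on cells in growth media at 37 degrees C, 5% CO2. MIPE set at 11-point and NPC set at 8-point dilutions; viability scored by ATP-based luminescence at 48 hours.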

[2] = qHTS of pediatric cancer cell lines to identify multiple opportunities for drug repurposing: Primary screen for U-2 OS cells (AID 1347096); further: nearly all actives have a fitted effect of over 50% in size
Procedure, shortened: (§2)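 Cells (500-1,000/well) in growth media were settled 5 h at 37 degrees C, then given compounds for 48 h. Viability was read as CellTiter-Glo luminescence. Primary runs used MIPE at 11 points (0.78 nM-46 µM) and NPC at 8 points (0.59 nM-46 µM); follow-ups used 11 points.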

[3] = qHTS of pediatric cancer cell lines to identify multiple opportunities for drug repurposing: Primary screen for Saos-2 cells (AID 1347097); further: nearly all actives have a fitted effect of over 40% in size; further: potency means the concentration at half of the fitted maximal effect
Procedure, shortened: as §1

[4] = qHTS of pediatric cancer cell lines to identify multiple opportunities for drug repurposing: Primary screen for LAN-5 cells (AID 1347100); further: potency means the concentration at half of the fitted maximal effect
Procedure, shortened: as §2

[5] = qHTS of pediatric cancer cell lines to identify multiple opportunities for drug repurposing: Primary screen for BT-12 cells (AID 1347101); further: nearly all actives have a fitted effect of over 25% in size; further: potency means the concentration at half of the fitted maximal effect
Procedure, shortened: (§3)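 Cells (500-1,000/well) rested 5 h, then received compounds for 48 h; metabolically active cells were measured by CellTiter-Glo luminescence. Final concentrations spanned up to 46 µM (MIPE, 11-point) or 0.59 nM-46 µM (NPC, 8-point) in primary screens, 11-point in follow-ups.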

[6] = qHTS of pediatric cancer cell lines to identify multiple opportunities for drug repurposing: Primary screen for Rh18 cells (AID 1347102); further: nearly all actives have a fitted effect of over 65% in size; further: potency means the concentration at half of the fitted maximal effect
Procedure, shortened: as §2

[7] = qHTS of pediatric cancer cell lines to identify multiple opportunities for drug repurposing: Primary screen for OHS-50 cells (AID 1347103); further: nearly all actives have a fitted effect of over 40% in size; further: potency means the concentration at half of the fitted maximal effect
Procedure, shortened: as §3

[8] = qHTS of pediatric cancer cell lines to identify multiple opportunities for drug repurposing: Primary screen for RD cells (AID 1347104); further: nearly all actives have a fitted effect of over 55% in size; further: potency means the concentration at half of the fitted maximal effect
Procedure, shortened: as §1

[9] = qHTS of pediatric cancer cell lines to identify multiple opportunities for drug repurposing: Primary screen for MG 63 (6-TG R) cells (AID 1347105); further: nearly all actives have a fitted effect of over 50% in size; further: potency means the concentration at half of the fitted maximal effect
Procedure, shortened: as §1

[10] = qHTS of pediatric cancer cell lines to identify multiple opportunities for drug repurposing: Primary screen for control Hh wild type fibroblast cells (AID 1347106);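 further: series mostly up to about 46 µM; a drop in luminescence marks cytotoxicity and a rise apparent proliferation; nearly all actives have a fitted effect of over 55% in size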
Procedure, shortened: as §2

[11] = qHTS of pediatric cancer cell lines to identify multiple opportunities for drug repurposing: Primary screen for Rh30 cells (AID 1347107); further: series mostly up to about 46 µM; nearly all actives have a fitted effect of over 75% in size
Procedure, shortened: as §2

[12] = qHTS of pediatric cancer cell lines to identify multiple opportunities for drug repurposing: Primary screen for Rh41 cells (AID 1347108); further: nearly all actives have a fitted effect of over 70% in size; further: potency means the concentration at half of the fitted maximal effect
Procedure, shortened: as §1

[13] = qHTS of pediatric cancer cell lines to identify multiple opportunities for drug repurposing: Confirmatory screen for A673 cells (AID 1347110);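 further: cells exposed to compound for 48 h before the viability read; nearly all actives have a fitted effect of over 65% in size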; further: potency means the concentration at half of the fitted maximal effect
Procedure, shortened: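 Viability was read as ATP luminescence (CellTiter-Glo) after 48 h of compound exposure at 37 C in A673 cells seeded at 500-1,000/well. Titrations reached 46 uM final, with 11 points in the confirmatory screen. Concentration-response curves were fitted directly.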

[14] = qHTS of pediatric cancer cell lines to identify multiple opportunities for drug repurposing: Primary screen for NB-EBc1 cells (AID 1347095); further: potency means the concentration at half of the fitted maximal effect
Procedure, shortened: as §1

[15] = qHTS of pediatric cancer cell lines to identify multiple opportunities for drug repurposing: Primary screen for SK-N-MC cells (AID 1347093); further: potency means the concentration at half of the fitted maximal effect
Procedure, shortened: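 Metabolically active cells were quantified by ATP-dependent luminescence (CellTiter-Glo, 15 min at room temperature) following 48 h treatment. Cells had been plated at 500-1,000 per well and settled for 5 h beforehand.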

[16] = qHTS of pediatric cancer cell lines to identify multiple opportunities for drug repurposing: Primary screen for NB1643 cells (AID 1347099); further: nearly all actives have a fitted effect of over 50% in size; further: potency means the concentration at half of the fitted maximal effect
Procedure, shortened: as §1

[17] = qHTS of pediatric cancer cell lines to identify multiple opportunities for drug repurposing: Confirmatory screen for NB1643 cells (AID 1347109); further: nearly all actives have a fitted effect of over 45% in size; further: potency means the concentration at half of the fitted maximal effect
Procedure, shortened: as §2

[18] = qHTS of pediatric cancer cell lines to identify multiple opportunities for drug repurposing: Primary screen for SK-N-SH cells (AID 1347098); further: nearly all actives have a fitted effect of over 65% in size; further: potency means the concentration at half of the fitted maximal effect
Procedure, shortened: as §3

[19] = qHTS of pediatric cancer cell lines to identify multiple opportunities for drug repurposing: Primary screen for A673 cells (AID 1347092); further: nearly all actives have a fitted effect of over 45% in size; further: potency means the concentration at half of the fitted maximal effect
Procedure, shortened: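 Cell viability of A673 measured by CellTiter-Glo ATP luminescence after 48 hours compound exposure. Dilution series spanned 0.78 nM to 46 µM (MIPE, 11-point) or 0.59 nM to 46 µM (NPC, 8-point); bortezomib 2.3 uM positive control.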

Measured: Potency

OC(CN1CCC(Cc2ccc(F)cc2)CC1)c1ccc(Cl)cc1 (centres undefined)
active: [13] 3.69 µM
not listed: [14] | [15] | [16] | [17] | [18] | [19]
inactive: all other assays above

CC1(C)CNc2cc(NC(=O)c3cccnc3NCc3ccncc3)ccc21
active: [14] 9.35 µM | [4] 20.9 µM
inactive: [2] | [8] | [10] | [11]

CC1(C)Cc2c(-c3ccccc3)c(-c3ccc(Cl)cc3)c(CC(=O)O)n2C1
inactive: [2] | [6] | [10]
active: [15] 26.4 µM | [3] 33.2 µM

C[C@]1(c2nc3c(C(N)=O)cccc3[nH]2)CCCN1
active: [15] 1.18 µM | [3] 20.9 µM | [16] 9.35 µM
inactive: [2] | [6] | [9] | [10] | [17] | [13]

CCOC(=O)N[C@@H]1CC[C@@H]2[C@@H](C1)C[C@H]1C(=O)O[C@H](C)[C@H]1[C@@H]2C=Cc1ccc(-c2cccc(F)c2)cn1
inactive: [6] | [9] | [10]
active: [15] 16.6 µM | [3] 5.9 µM | [18] 21.5 µM | [16] 16.6 µM

CN(C)c1ccc(C2Nc3ccc4ccccc4c3C3=C2C(=O)CC(C)(C)C3)cc1Br (centres undefined)
active: [15] 7.43 µM | [16] 20.9 µM
inactive: [14] | [2] | [18] | [4] | [5] | [6] | [10] | [11]

CC(C)(N)C(=O)N[C@H](COCc1ccccc1)C(=O)N1CCC2(CC1)CN(S(C)(=O)=O)c1ccccc12
active: [15] 23.5 µM | [18] 30.4 µM | [16] 23.5 µM | [7] 27.3 µM | [8] 26.4 µM
inactive: [14] | [2] | [3] | [4] | [10]

Nc1nc2[nH]cc(CCc3ccc(C(=O)N[C@@H](CCC(=O)O)C(=O)O)cc3)c2c(=O)[nH]1
active: [15] 0.132 µM | [14] 1.48 µM | [17] 20.8 µM | [13] 2.33 µM
not listed: [3] | [8] | [9] | [12] | [19]
inactive: all other assays above

CCOc1cc(C=C2C(=O)N(c3ccccc3)N=C2C)cc(Cl)c1OCC(=O)OC
inactive: [1] | [2] | [3] | [5] | [8] | [10] | [11]
active: [15] 11.8 µM | [14] 20.9 µM | [4] 18.7 µM

COCC(=O)NCC=Cc1ccc2ncnc(Nc3ccc(Oc4ccc(C)nc4)c(C)c3)c2c1
active: [19] 4.69 µM | [3] 16.6 µM | [16] 20.9 µM | [4] 18.7 µM | [5] 19.3 µM | [7] 19.3 µM | [13] 23.3 µM
inactive: [2] | [9] | [10]

COc1cc(Oc2ccnc3cc(OC)c(OC)cc23)ccc1NC(=O)NC(C)c1nccs1 (centres undefined)
inactive: [1] | [2] | [16] | [6] | [8] | [10]

O=c1ncn2nc(Sc3ccc(F)cc3F)ccc2c1-c1c(Cl)cccc1Cl
inactive: [14] | [16] | [6] | [8] | [9] | [10] | [11]

OC[C@H](Cc1ccccc1)Nc1nc(Oc2ccc3c(c2)CCC3)nc2c1ncn2Cc1ccc(-c2ccccc2)cc1
active: [15] 1.87 µM | [13] 4.65 µM
not listed: [1] | [3] | [5] | [7] | [8] | [14] | [16]
inactive: all other assays above

COc1ccc(-c2c(-c3ccc(O)cc3O)n[nH]c2C)cc1
active: [14] 38.2 µM | [7] 44.4 µM
inactive: [2] | [6] | [8] | [9] | [10]

COCCNCCCn1c(C(=O)CF)c(-c2ccc(C)cc2)c2c(N)ncnc21
inactive: [1] | [14] | [2] | [4] | [5] | [8] | [10] | [12]

COc1ccccc1-c1cccc(-c2c(O)c3cc(C#N)c(Cl)cc3[nH]c2=O)c1
active: [15] 34 µM | [14] 7.62 µM
not listed: [1] | [3] | [5] | [13] | [17]
inactive: all other assays above

CNC(=O)c1ccc(N2C(=S)N(c3ccc(C#N)c(C(F)(F)F)c3)C(=O)C2(C)C)cc1F
not listed: [5] | [7] | [13] | [17] | [18] | [19]
inactive: all other assays above

CCN(c1ccccc1)c1cc(NC)[n+](C)c(C)n1
not listed: [1] | [4] | [13] | [14] | [17] | [18] | [19]
inactive: all other assays above

CC(=O)NC(C)c1ccc(Oc2ccc(OC(C)C)cc2)cc1 (centres undefined)
active: [15] 13.2 µM | [3] 18.7 µM | [5] 19.3 µM | [7] 21.7 µM
inactive: [2] | [18] | [10]

Cc1cc(SCc2sc(-c3ccc(C(F)(F)F)cc3)nc2C)ccc1OCC(=O)O
active: [15] 18.7 µM
inactive: [1] | [14] | [2] | [3] | [4] | [6] | [8] | [9] | [10] | [11]

Cn1cc(-c2ccc3nnc(C(F)(F)c4ccc5ncccc5c4)n3n2)cn1
inactive: [19] | [15] | [2] | [16] | [8] | [10]

CC[C@@H](C)[C@H](NC(=O)[C@H](CC1CCCCC1)NC(=O)c1ccno1)C(=O)N1CCC2(CCc3ccccc32)CC1
inactive: [19] | [2] | [18] | [6] | [9] | [10]
active: [15] 8.33 µM | [16] 23.5 µM | [7] 17.2 µM

CC(C)C[C@H](NC(=O)[C@@H](O)[C@H](N)Cc1ccccc1)C(=O)O
inactive: [2] | [10]
active: [15] 29.6 µM | [1] 27.3 µM | [3] 18.7 µM | [18] 24.1 µM | [5] 30.6 µM | [7] 19.3 µM | [8] 37.2 µM | [12] 23.5 µM

c1ccc(-c2nn3c(c2-c2ccnc4cc(OCCN5CCOCC5)ccc24)CCC3)nc1
inactive: [15] | [2] | [18] | [5] | [6] | [8] | [9] | [10] | [11] | [12]

COc1cc(F)c(F)c(Nc2ccc(I)cc2F)c1NS(=O)(=O)C1(C[C@H](O)CO)CC1
inactive: [1] | [14] | [16] | [4] | [6] | [9] | [10]
active: [15] 16.6 µM

C#Cc1cccc(Nc2ncnc3cc(OCCOC)c(OCCOC)cc23)c1
inactive: [2] | [8] | [9] | [11]
active: [15] 1.05 µM and 7.5 µM | [1] 19.3 µM and 11 µM | [3] 16.6 µM | [16] 5.9 µM | [5] 24.3 µM | [6] 18.7 µM | [7] 19.3 µM and 6.92 µM | [12] 11.8 µM

O=C(c1cc(Cc2n[nH]c(=O)c3ccccc23)ccc1F)N1CCN(C(=O)C2CC2)CC1
active: [15] 7.43 µM | [14] 10.5 µM | [18] 21.5 µM | [16] 14.8 µM | [4] 14.8 µM | [7] 24.3 µM | [13] 0.104 µM
inactive: [2] | [6] | [17]

COc1c(Cl)cc2c([nH]c3cnccc32)c1NC(=O)c1cccnc1C
active: [15] 1.32 µM
inactive: [14] | [2] | [4] | [10] | [11]

Cc1ccc(NC(=O)c2cccc(C(C)(C)C#N)c2)cc1Nc1ccc2ncn(C)c(=O)c2c1
active: [15] 18.7 µM | [14] 5.26 µM | [18] 24.1 µM | [16] 18.7 µM | [8] 1.18 µM
inactive: [9] | [10]

CC[C@H](Nc1ncnc2nc[nH]c12)c1nc2cccc(F)c2c(=O)n1-c1ccccc1
inactive: [10]
active: [15] 0.935 µM | [14] 14.8 µM | [3] 9.35 µM | [18] 7.64 µM | [16] 16.6 µM | [4] 20.9 µM | [7] 6.85 µM | [9] 2.35 µM | [12] 14.8 µM
